The source of these data is PubChem BioAssay (NCI).

About 83,000 compounds went through this panel and 20% of them were active in at least one assay; those are over-represented in the sample as a whole.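 Note: values are percent growth. 100 is the growth of untreated cells, values between 100 and 0 indicate rising inhibition; between -100 and 0 indicates cell death.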 Unmarked numbers belong to inactive results. Active and inactive are the calls of the source.

In this experiment the test system is HOP-92 NSCLC. As to the kind of experiment: NCI-60 one-dose screen, 48 h (100 = growth as untreated, 0 = no growth, -100 = all killed). Conditions: 10 µM unless noted. The procedure:
Growth inhibition of the HOP-92 human Non-Small Cell Lung tumor cell line is measured as a screen for anti-cancer activity. Cells are grown in 96 well plates and exposed to the test compound for 48 hours. Compounds are tested at a single concentration, which is 10^-5 M for most compounds. The reported endpoint is percent growth (GI% or GIPRCNT), where numbers from 0 - 100% represent growth inhibition, and numbers from -100% - 0 represent cell death. For example, a value of 40 represents 60% growth inhibition. A value of 0 means no net growth occurred over the course of the experiment. A value of -40 indicates 40% of cells at the beginning of the experiment died by the end of the experiment. A value of -100 means all cells are dead at the end of the experiment.
NCI-60 Human Tumor Cell Lines Screen was performed using the standard one-dose NCI protocol, which is described in more detail at https://dtp.cancer.gov/discovery_development/nci-60/default.htm.
Compounds with GIPRCNT values below 10 were considered active. Activity score was based on GIPRCNT using the following formula: […]
Score is 0 for GIPRCNT values of 100 or above, 50 for GIPRCNT values of 0, and 100 for GIPRCNT values of -100.
As to `CCCCNCC(O)c1cc(-c2ccc(C(F)(F)F)cc2)nc(-c2ccc(C(F)(F)F)cc2)c1` (stereo not given), the growth was -86% (active). In the case of `CCOc1c(C#N)c2c(N)ncnc2n1C1OC(CO)C(O)C1O` (stereo not given), the growth is 50.1%. As for `O=C(NC1CC1)c1ccc(-c2nc3ccc4[nH]ncc4c3c3c2CCCC3)cc1`, the figure is 71.2%; as for `O=C1C=CC(=O)N1CO`, 120%. Regarding `C/C(=C\C(=N\N=C(N)N)c1ccc(Cl)cc1)c1ccc(Cl)cc1`, the growth is -77% (active). As for `COc1ccc(/C=C/C(=O)c2ccc(NC(=O)CSc3nnc(-c4ccc(Cl)cc4)n3-c3ccccc3)cc2)cc1`, the figure is 107%; as for `NC(=O)Nc1ccc2ncnc(Nc3cccc(O)c3)c2c1`, 78%.

Turning to `Cc1ccc(/C=C/C(=N/N=C(N)N)c2ccccc2)cc1`, the growth was 13.9%. With `Cc1nc2ccc(Nc3nc(Cl)nc(N4CCOCC4)n3)cc2n1Cc1ccccc1`, the growth is 36.1%. Consider `COc1ccc(-c2nn(-c3cccc(Cl)c3)cc2/C=C2\C(=N)N(c3ccccc3)N=C2N)cc1`, for which the growth was 96.2%. Take `NCCCOc1cc2ccccc2cc1C(=O)NCCCOc1cc2ccccc2cc1C(=O)Nc1ccc(Cl)cc1O`: the growth is -75.9% (active). Regarding `COc1cc(OC)cc(-c2n/c(=C\c3c(O)[nH]c4ccc(Cl)cc34)cc3c2=Nc2ccccc2-3)c1`, the growth was 92.6%.

For the molecule `Clc1cc(Br)ccc1-c1ccc(CNCC2CCNCC2)o1`, the growth is 56.3%. With `Cc1cc(Cl)c2ccc(N(C)C)cc2n1`, the growth is 102%. On to `CCc1oc2ccccc2c1C(=O)c1cc(I)c(O)c(I)c1`, for which the growth was 53.2%. In the case of `COc1ccc(/C=C2\Cc3c(Br)cccc3C2=O)c(OC)c1`, the growth is 88.2%. On to `CC(C)CC(NC(=O)OCC1c2ccccc2-c2ccccc21)C(=O)O` (stereo not given), for which the growth is 96.2%. Turning to `COc1cc(Cn2c(-c3ccccc3)cc3c2-c2oncc2CC3)cc(OC)c1OC`, the growth is 28%. As for `O=C(OCc1ccc2c(Br)cc(Br)c(O)c2n1)c1cc2ccccc2[nH]1`, the figure is -66.4% (active); as for `O=C(Nc1ccccc1)C(CCCCN1C(=O)c2ccccc2C1=O)N1C(=O)c2ccccc2C1=O` (stereo not given), 76.8%. In the case of `CCOCC(O)(c1ccc(Cl)cc1)c1ccc(Cl)cc1`, the growth was 107%. Take `NC(N)=N/N=C/c1ccccc1`: the growth is 95.8%. Consider `NC(N)=N/N=C\c1cccc(OCc2ccccc2)c1`, for which the growth is 40.9%.

For `O=C1/C(=C\c2cccn2Cc2ccc(Cl)cc2)c2ccccc2N1c1c(Cl)cccc1Cl`, the growth was 74.8%. Turning to `CC(=O)O[C@H]1[C@H](CC#CC#CC[C@@H]2C[C@]3(C)[C@H]4CC=C5[C@H]6[C@@H](C)[C@H](C)CC[C@]6(C(=O)NCCN(CCN)CCN)CC[C@@]5(C)[C@]4(C)CC[C@H]3C(C)(C)[C@H]2OC(C)=O)C[C@]2(C)[C@H]3CC=C4[C@H]5[C@@H](C)[C@H](C)CC[C@]5(C(=O)NCCN(CCN)CCN)CC[C@@]4(C)[C@]3(C)CC[C@H]2C1(C)C`, the growth is 48.6%. Take `COc1ccc(-c2n[nH]nc2-c2cc(OC)c3c(c2)OCO3)cc1`: the growth is 29%. Turning to `N#Cc1c(N)n(C2OC(CO)C(O)C2O)c2ncnc(N)c12` (stereo not given), the growth was -21.3% (active). As to `N=c1n(Cc2ccccc2)c(N)cc(=O)n1Cc1ccccc1`, the growth was 99.5%.

Turning to `Cc1nc2ccc(Nc3nc(NCCN4CCOCC4)nc(Nc4ccc(F)cc4)n3)cc2n1Cc1ccccc1`, the growth was 30.3%.

As for `C=CC[C@]1(O)CC[C@H]2[C@@H]3CCc4cc(O)ccc4[C@H]3CC[C@@]21C`, the growth is 115%. As for `CC(=O)Nc1ccc(Cl)cc1Cl`, the growth was 107%.

For `COc1cc2c(cc1OC)C(=O)C(Br)CC2` (stereo not given), the growth was 20.2%. In the case of `Cc1cc(C)c2c(NC(=O)Nc3ccc(Cl)c(Cl)c3)n[nH]c2n1`, the growth is 117%. In the case of `c1ccc(C(CC2=NCCCN2)c2ccccc2)cc1`, the growth was 82.6%.

For the molecule `COc1ccc(C2C=C(c3ccc(Cl)cc3)N=C3SC=CN32)cc1` (stereo not given), the growth is 86.4%. As for `Fc1ccc(-c2nnc(N3CCOCC3)c3ccccc23)cc1`, the growth was 103%. As to `COC(=O)C(C)NC1=C(Cl)C(=O)C(NC(C)C(=O)OC)=C(Cl)C1=O` (stereo not given), the growth is 101%.

For `COc1cccc(CC(C)=C(c2ccc(OCCCN(C)C)cc2)c2ccc(OCCCN(C)C)cc2)c1`, the growth is -53% (active). As for `CC1=C(C(=O)Nc2ccc(F)cc2)C(c2ccc(C)cc2)C2=C(CC(C)(C)CC2=O)N1` (stereo not given), the growth is 68.4%.

Consider `Cc1ccc(NC(=O)c2nc(S(C)(=O)=O)oc2-c2ccc(F)cc2)cc1Nc1ccc2ncn(C)c(=O)c2c1`, for which the growth is 108%.
